Laboratory results from PubChem BioAssay.
“And” between values parts separate entries of the source, which are not always exact repeats. Equal entries are not always repeated.

Experiment: binders of probe aFSTL3 on microarray, primary screen, stem cell growth factor project, biochemical, small-molecule microarray, fluorescence 635/667 (AID 1064);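 note: measures binding of the biotinylated anti-FSTL3 antibody to printed compounds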
Details: higher = more signal

| SMILES | composite z-score |
| --- | --- |
| C=CCN(CCCC)C(=O)C1N(c2ccc(CCO)cc2)C(=O)C2C(C(=O)O)C3C=CC21O3 (stereo not given) | 0.508 and 1.27 |
| COC(=O)C1=C(C)N(Cc2ccccc2)C2=C3C(=O)N(c4ccccc4)C(=O)[C@@H]3[C@@](O)(C(=O)OC)C(=O)N2[C@@H]1c1ccccc1 | -0.302 and -0.483 |
| CCC[C@@H]1C[C@@]1(CCC)[C@@H](NC(=O)c1ccc(-c2ccccc2)cc1)c1cccc(Cl)c1 | 2.36 and 0.236 |
| C=CCN(C(=O)C(c1cccs1)N(C(=O)/C=C\C(=O)O)c1ccc(CCO)cc1)C(C)(C)C (stereo not given) | 0.396 and 0.476 |
| C=CCN(Cc1ccccc1)C(=O)C1N(CCCCCCO)C(=O)C2C(C(=O)O)C3C=CC21O3 (stereo not given) | 1.09 and 1.2 |
| COc1ccc(COC(=O)NN=C2C[C@@H](O)[C@@H](O)[C@@H]3[C@@H]4C(=O)N(C(C)(C)C)C(=O)[C@@H]4CC[C@H]23)cc1 | -0.494 |
| O=C1NC(=O)C2C1C=CC(C(O)c1ccc([N+](=O)[O-])cc1)N2Nc1ccc(Cl)cc1Cl (stereo not given) | 0.396 and 1.04 |
| COC(=O)C1=C(C)N(Cc2ccccc2)C2=C3C(=O)CCC[C@@H]3[C@@](O)(C(=O)OC)C(=O)N2[C@@H]1c1ccccc1 | -0.438 and -0.212 |
| C[N+](C)(C)CCCCNC(=O)[C@H]1C[C@H]2C(=O)N[C@@H](CCCC[N+](C)(C)C)C(=O)N2[C@H]1c1cccc(OCCO)c1 | -0.0665 and -0.363 |
| C=CCN(CCCCC)C(=O)C1N(c2ccc(CCO)cc2)C(=O)C2C(C(=O)O)C3C=CC21O3 (stereo not given) | -0.152 and 0.561 |
| CC(C)C(=O)N[C@@H]1CCCN1C(=O)C=Cc1ccccc1 | -0.46 |
| C[C@@H](ON=C1[C@H]2CCn3c(=O)n(-c4ccccc4)c(=O)n3[C@H]2[C@H](O)[C@@H]2O[C@H]12)c1cn([C@H](CO)Cc2ccccc2)nn1 | -0.289 |
| C=CCN1C(=O)[C@]2(O[C@H](CCn3cc(CCO)nn3)[C@@H]([Si](C)(C)c3ccc(OC)cc3)[C@@H]2C)c2cc(N3C(=O)c4cccc5cccc3c45)ccc21 | -0.298 and -0.359 |
| COC(=O)[C@@]1(Cc2ccc(F)cc2)[C@H]2c3cc(C(=O)N4CCCC4)n(Cc4c(CO)[nH]cc(C)c4=O)c3C[C@H]2CN1C(=O)c1ccccc1 | 1.8 and 0.692 |
| C=CCN(CCCCC)C(=O)C1N(c2c(Cl)cccc2CO)C(=O)C2C(C(=O)O)C3C=CC21O3 (stereo not given) | 1.15 and 1.51 |
| C=CCN(C(=O)C1N(c2c(Cl)cccc2CO)C(=O)C2C(C(=O)O)C3C=CC21O3)C(C)(C)C (stereo not given) | -0.933 and 1.87 |
| COC(=O)[C@@]1(Cc2ccc(OC)cc2)[C@H]2c3cc(C(=O)N(C)C)n(Cc4ccc(O)c(OC)c4)c3C[C@H]2CN1C(=O)c1ccccc1 | 0.332 and 0.233 |
| C=CCN(C(=O)C1N(C(C)(C)CO)C(=O)C2C(C(=O)O)C3C=CC21O3)c1ccc(OC)cc1 (stereo not given) | 1.84 and 1.41 |
| C[N+](C)(C)CCCCNC(=O)[C@@H]1C[C@@H]2C(=O)N[C@@H](CCCC[N+](C)(C)C)C(=O)N2[C@@H]1c1cccc(OCCO)c1 | -0.0301 and -0.304 |
| CCCC[C@@H]1CN2[C@@H](CC[C@@H](C)[C@@H]2c2ccc(Br)cc2)C(=O)O1 | -0.519 and -0.353 |
| CCN1C(=O)[C@H]2[C@H]3[C@H](O)[C@H](O)CC(=NOC)[C@@H]3CC[C@H]2C1=O | 0.206 |
| C=C[C@H](OC)[C@@H](O)c1ccc(OCCO)cc1 | 1.29 and 1.32 |
| COC(=O)C1=C(C)N(Cc2ccccc2)[C@]23O[C@](C(=O)OC)(C(=O)N2[C@@H]1c1ccccc1)[C@@H](c1ccccc1)[C@@H]3C(=O)c1ccccc1 | -0.139 and -0.413 |
| CCOC(=O)[C@@H]1CC=C2CC1C(=O)N1CCC[C@@H]1[C@H]2O[Si](C)(C)C(C)(C)C (stereo not given in full) | -0.116 and -0.386 |
| CCOC(=O)[C@@H]1CC2O[C@]23C[C@@H]1C(=O)N1CCC[C@@H]1[C@H]3O[Si](C)(C)C(C)(C)C (stereo not given in full) | -0.224 and -0.287 |
| Cc1ccc(S(=O)(=O)OC[C@@H]2CN3[C@@H](CC[C@@H](C)[C@@H]3c3ccc(Br)cc3)C(=O)O2)cc1 | -0.14 and -0.482 |
| COC(=O)C1=C(C)N(Cc2ccccc2)[C@]23O[C@](C(=O)OC)(C(=O)N2[C@@H]1c1ccccc1)[C@H]1C(=O)N(c2ccccc2)C(=O)[C@H]13 | -0.387 and -0.343 |
| CCOC(=O)c1ccc(NC(=O)O[C@H]2[C@H](OC(=O)Nc3ccccc3)[C@H](OC(=O)Nc3ccccc3)[C@@H](OC)O[C@@H]2CO)cc1 | 0.496 and 0.0126 |
| C[N+](C)(C)CCCCCCNC(=O)[C@H]1C[C@H]2C(=O)N[C@@H](CCCC[N+](C)(C)C)C(=O)N2[C@H]1c1ccc(O)cc1 | 0.267 and 0.341 |
| Cc1ccc(S(=O)(=O)N[C@@H]2COC(=O)CC=C[C@@H](C)[C@@H]3C=C[C@H](O)[C@@H](COC(=O)CC=C[C@H]2C)O3)cc1 | -0.534 and -0.776 |
